The values that follow come from ChEMBL document CHEMBL2218924, “A broad activity screen in support of a chemogenomic map for kinase signalling research and drug discovery” (Biochem J, 2013).

As usually defined, the residual activity is the signal under treatment as a percentage of the control signal.

The target in assay [1] is Serine/threonine-protein kinase WNK2 (Homo sapiens) (UniProt Q9Y3S1). To be noted: at 10 µM.
In assay [2] the target is Serine/threonine-protein kinase WNK3 (Homo sapiens) (UniProt Q9BYP7). To be noted: at 1 µM.
Sequence of Serine/threonine-protein kinase WNK3 (Homo sapiens) (Q9BYP7 whole entry): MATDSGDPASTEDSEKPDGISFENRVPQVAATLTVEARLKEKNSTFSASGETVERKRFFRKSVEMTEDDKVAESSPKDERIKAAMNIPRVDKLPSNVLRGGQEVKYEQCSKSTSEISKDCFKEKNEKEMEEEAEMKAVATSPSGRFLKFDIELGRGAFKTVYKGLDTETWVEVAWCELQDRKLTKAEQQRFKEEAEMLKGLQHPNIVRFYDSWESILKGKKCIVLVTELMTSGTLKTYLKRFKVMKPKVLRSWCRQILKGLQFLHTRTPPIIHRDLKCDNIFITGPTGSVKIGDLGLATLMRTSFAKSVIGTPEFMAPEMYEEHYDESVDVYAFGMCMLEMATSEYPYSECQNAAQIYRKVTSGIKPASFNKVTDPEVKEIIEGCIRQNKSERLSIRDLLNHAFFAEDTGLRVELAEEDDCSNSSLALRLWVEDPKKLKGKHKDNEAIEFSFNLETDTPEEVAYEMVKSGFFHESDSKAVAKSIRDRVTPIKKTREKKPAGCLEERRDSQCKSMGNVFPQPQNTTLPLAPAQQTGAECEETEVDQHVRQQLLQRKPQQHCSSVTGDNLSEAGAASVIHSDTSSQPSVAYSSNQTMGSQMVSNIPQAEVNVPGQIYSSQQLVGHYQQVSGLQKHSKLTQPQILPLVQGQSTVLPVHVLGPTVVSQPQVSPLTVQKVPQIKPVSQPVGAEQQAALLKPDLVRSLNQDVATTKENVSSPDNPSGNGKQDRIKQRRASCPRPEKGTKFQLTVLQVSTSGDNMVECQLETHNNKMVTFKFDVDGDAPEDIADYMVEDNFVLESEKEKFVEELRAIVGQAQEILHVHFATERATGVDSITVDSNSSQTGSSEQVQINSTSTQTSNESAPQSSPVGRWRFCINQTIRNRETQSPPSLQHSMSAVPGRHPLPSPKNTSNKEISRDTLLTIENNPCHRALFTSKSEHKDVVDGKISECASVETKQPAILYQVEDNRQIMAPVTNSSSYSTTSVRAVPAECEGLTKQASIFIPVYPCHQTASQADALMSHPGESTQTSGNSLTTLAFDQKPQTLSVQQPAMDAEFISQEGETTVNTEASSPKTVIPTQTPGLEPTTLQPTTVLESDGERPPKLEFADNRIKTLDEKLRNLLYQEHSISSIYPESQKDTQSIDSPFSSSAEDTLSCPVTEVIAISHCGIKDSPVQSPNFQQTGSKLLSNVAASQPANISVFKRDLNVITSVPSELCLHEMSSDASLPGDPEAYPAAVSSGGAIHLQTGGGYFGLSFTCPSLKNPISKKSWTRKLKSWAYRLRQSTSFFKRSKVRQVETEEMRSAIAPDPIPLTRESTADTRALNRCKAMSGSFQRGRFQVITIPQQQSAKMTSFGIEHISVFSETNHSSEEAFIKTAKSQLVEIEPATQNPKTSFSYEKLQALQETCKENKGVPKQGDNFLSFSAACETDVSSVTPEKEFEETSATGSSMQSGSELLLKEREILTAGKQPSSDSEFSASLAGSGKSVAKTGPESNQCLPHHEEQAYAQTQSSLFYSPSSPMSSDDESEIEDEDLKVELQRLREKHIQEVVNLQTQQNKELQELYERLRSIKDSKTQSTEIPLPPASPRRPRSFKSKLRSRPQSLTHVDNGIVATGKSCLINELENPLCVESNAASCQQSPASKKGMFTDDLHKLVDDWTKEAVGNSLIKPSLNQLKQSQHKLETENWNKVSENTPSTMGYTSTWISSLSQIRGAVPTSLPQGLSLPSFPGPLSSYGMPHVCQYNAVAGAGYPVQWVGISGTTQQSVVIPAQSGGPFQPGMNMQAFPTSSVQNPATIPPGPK
Assay [3] shares this target. To be noted: at 10 µM.
Assay [4] concerns the target Tyrosine-protein kinase Yes (Homo sapiens) (UniProt P07947). Conditions: at 1 µM; call rule not given here.
The target is the same in assay [5]. To be noted: at 10 µM.
Assay [6] addresses T1, Tyrosine-protein kinase ZAP-70 (Homo sapiens) (UniProt P43403).
T1 sequence (whole entry): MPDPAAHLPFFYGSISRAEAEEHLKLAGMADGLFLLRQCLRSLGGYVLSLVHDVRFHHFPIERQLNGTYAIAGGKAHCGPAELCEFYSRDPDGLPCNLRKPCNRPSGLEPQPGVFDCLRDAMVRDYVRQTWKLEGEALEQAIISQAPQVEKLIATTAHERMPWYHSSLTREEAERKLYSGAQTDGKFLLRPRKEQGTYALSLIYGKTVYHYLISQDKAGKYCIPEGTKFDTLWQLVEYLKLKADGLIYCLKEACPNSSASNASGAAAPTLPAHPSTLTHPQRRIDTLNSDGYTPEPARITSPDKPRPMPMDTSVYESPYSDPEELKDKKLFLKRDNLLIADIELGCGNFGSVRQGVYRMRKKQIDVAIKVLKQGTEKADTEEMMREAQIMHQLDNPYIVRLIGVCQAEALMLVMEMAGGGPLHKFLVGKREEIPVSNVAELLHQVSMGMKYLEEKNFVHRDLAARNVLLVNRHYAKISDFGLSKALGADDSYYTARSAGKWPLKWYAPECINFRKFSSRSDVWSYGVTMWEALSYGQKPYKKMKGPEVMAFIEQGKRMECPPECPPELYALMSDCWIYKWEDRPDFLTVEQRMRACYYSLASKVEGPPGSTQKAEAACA
Conditions: at 1 µM.

Assay [7] concerns the target Death-associated protein kinase 3 (Homo sapiens) (UniProt O43293). Conditions: at 1 µM.
Assay [8] has the same target. Conditions: at 10 µM.
Assay [9] addresses RAF proto-oncogene serine/threonine-protein kinase (Homo sapiens) (UniProt P04049). To be noted: at 1 µM.
Assay [10] shares this target. Conditions: at 10 µM.

Sequence of Serine/threonine-protein kinase WNK2 (Homo sapiens) (Q9Y3S1 whole entry): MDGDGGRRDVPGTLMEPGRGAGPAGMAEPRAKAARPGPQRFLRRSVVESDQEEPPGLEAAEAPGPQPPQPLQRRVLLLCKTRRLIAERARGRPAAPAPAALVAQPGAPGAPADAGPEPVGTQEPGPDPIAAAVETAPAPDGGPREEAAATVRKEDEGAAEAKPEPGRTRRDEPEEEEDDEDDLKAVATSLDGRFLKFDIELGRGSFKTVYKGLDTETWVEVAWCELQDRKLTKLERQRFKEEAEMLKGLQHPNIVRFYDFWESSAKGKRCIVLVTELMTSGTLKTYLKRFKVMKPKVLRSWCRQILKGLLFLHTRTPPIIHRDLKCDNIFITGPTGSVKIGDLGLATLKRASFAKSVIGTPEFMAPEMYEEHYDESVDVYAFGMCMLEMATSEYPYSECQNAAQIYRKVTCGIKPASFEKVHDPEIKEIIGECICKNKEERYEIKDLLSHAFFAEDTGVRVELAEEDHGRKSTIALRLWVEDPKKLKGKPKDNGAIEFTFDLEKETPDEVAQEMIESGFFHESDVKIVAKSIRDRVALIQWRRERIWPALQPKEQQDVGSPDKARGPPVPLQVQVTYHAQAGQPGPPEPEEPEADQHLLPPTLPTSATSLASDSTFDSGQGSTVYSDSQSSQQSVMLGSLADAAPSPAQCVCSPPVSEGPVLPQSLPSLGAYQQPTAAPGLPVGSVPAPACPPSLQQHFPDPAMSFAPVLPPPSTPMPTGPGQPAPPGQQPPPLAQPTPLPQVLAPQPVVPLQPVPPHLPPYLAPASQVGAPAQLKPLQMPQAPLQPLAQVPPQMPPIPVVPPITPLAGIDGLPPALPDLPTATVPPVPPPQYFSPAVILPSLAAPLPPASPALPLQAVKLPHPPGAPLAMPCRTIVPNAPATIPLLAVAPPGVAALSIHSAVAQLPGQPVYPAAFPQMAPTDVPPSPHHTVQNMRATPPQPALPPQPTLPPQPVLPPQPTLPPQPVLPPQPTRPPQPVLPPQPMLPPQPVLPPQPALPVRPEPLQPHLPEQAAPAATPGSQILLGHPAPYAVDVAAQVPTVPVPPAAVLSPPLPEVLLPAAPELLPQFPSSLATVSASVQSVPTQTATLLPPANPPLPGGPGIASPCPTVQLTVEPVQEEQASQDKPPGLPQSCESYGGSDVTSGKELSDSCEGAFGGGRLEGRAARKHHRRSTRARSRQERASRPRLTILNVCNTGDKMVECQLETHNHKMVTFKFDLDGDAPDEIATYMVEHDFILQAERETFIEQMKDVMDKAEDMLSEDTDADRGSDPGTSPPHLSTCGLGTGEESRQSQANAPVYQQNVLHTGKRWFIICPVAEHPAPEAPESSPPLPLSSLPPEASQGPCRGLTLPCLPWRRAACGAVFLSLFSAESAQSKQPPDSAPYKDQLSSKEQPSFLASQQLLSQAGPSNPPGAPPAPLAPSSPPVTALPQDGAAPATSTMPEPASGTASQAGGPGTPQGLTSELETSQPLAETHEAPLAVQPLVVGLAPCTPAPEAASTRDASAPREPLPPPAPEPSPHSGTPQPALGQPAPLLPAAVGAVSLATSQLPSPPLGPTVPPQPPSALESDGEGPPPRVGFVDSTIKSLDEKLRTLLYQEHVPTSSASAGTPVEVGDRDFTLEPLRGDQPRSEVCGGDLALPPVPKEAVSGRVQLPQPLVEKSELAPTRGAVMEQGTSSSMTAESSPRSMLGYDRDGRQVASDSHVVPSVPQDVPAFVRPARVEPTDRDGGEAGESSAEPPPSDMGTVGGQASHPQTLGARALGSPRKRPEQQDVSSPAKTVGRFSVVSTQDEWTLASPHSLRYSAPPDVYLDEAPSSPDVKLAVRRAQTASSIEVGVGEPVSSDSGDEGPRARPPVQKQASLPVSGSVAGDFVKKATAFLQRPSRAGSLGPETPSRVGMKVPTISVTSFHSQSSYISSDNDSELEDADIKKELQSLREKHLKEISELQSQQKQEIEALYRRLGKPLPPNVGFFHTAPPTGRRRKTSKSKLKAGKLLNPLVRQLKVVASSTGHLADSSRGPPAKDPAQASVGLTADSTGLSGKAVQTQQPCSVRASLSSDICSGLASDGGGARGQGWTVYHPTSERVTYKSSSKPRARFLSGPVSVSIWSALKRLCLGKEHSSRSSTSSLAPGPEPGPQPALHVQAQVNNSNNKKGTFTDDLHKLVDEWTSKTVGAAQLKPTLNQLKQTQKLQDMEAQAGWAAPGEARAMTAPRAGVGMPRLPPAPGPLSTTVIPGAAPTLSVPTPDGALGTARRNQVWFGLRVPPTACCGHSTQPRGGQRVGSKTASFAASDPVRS
Sequence of RAF proto-oncogene serine/threonine-protein kinase (Homo sapiens) (P04049 whole entry): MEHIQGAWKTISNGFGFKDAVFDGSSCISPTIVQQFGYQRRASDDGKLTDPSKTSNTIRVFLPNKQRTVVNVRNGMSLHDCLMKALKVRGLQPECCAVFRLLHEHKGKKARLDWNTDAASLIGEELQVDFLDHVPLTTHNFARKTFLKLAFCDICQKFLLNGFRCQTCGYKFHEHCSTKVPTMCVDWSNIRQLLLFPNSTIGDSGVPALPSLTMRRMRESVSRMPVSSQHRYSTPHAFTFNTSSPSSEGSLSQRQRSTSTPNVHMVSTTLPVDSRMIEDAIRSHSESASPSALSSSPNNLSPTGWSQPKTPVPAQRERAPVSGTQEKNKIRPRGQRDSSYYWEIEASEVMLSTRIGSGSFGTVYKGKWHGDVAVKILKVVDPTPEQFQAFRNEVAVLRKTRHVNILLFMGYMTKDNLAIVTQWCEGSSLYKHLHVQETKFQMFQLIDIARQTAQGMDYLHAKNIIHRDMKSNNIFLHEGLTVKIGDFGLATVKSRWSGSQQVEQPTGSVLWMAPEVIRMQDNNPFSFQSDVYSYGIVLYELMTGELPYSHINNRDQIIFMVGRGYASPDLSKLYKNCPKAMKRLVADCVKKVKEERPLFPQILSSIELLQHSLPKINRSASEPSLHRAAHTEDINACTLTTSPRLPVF

In the case of `CNc1cc2c(Nc3cccc(Br)c3)ncnc2cn1`, the residual activity is 89% in assay [1]; 101% (inactive) in assay [2]; 91% in assay [3]; 67% in assay [4]; 45% in [5]; 99% in assay [6]. For the same molecule, the residual activity came to 84% in assay [7], 88% in assay [8], 80% in [9] and 91% in assay [10].
As to `Cc1nc(-c2ccccc2)c(-c2ccncc2)o1`, the residual activity is 101% in assay [1]; 104% (inactive) in assay [2]; 100% in [3]; 121% in assay [4]; 99% in assay [5]; 127% in [6]. In addition, the residual activity in [7] is 106%; in [8] it was 94%; in [9], 60%; in assay [10], 40%.
For `COc1cc2ncnc(Nc3ccc(Oc4ccccc4)cc3)c2cc1OC`, the residual activity was 41% in assay [1]; 88% (inactive) in assay [2]; 49% in assay [3]; 9% in assay [4]; 4% in assay [5]; 114% in assay [6]. Further, the residual activity in assay [7] came out at 103%; in assay [8] it was 117%.
As for `CCN(CC)CCCCN1c2ccccc2Oc2ccc(Cl)cc21`, the residual activity was 89% in assay [1]; 126% (inactive) in [2]; 104% in [3]; 106% in [4]; 94% in assay [5]; 113% in [6]. For the same molecule, the residual activity stood at 99% in assay [7], 109% in assay [8], 93% in assay [9] and 100% in assay [10].
Regarding `COc1cccc(-c2cc(=O)c3ccccc3o2)c1N`, the residual activity was 102% in assay [1]; 82% (inactive) in [2]; 100% in [3]; 123% in assay [4]; 106% in assay [5]; 137% in assay [6]. Besides, the residual activity is 105% in assay [7], 101% in [8], 85% in [9] and 86% in assay [10].
Take `CCC(=O)Nc1ccc2ncnc(Nc3cccc(Br)c3)c2c1`: the residual activity was 80% in assay [1]; 95% (inactive) in assay [2]; 80% in [3]; 85% in assay [4]; 50% in assay [5]; 86% in [6]. In addition, the residual activity stood at 75% in assay [7], 100% in [8], 77% in assay [9] and 90% in [10].
`O=c1c2ccccc2[nH]c(=S)n1CCN1CCC(=C(c2ccc(F)cc2)c2ccc(F)cc2)CC1`: the residual activity in assay [1] is 94%; in assay [2], 116% (inactive); in assay [3] it was 102%; in assay [4], 105%; in assay [5] it was 96%; in [6], 101%. Besides, the residual activity in assay [7] worked out at 75%; in assay [8] it was 74%; in assay [9] it was 83%; in assay [10], 94%.
`Oc1c2ccccc2c2c3c(cccc13)N=N2`: the residual activity was 77% in assay [1]; 87% (inactive) in assay [2]; 77% in assay [3]; 98% in assay [4]; 51% in [5]; 94% in assay [6]. The residual activity worked out at 87% in [7], 45% in assay [8], 69% in [9] and 61% in assay [10].
For the molecule `Oc1ccc(-c2nc(-c3ccc(F)cc3)c(-c3ccncc3)[nH]2)cc1`, the residual activity in assay [1] was 84%; in [2] it was 109% (inactive); in [3], 75%; in assay [4], 105%; in [5], 34%; in assay [6] it was 117%. For the same molecule, the figures for the residual activity in assay [7], in [8] and in [9] were 121%, 101% and 14%, respectively.
With `Cc1nc2cc3nc(-c4cccs4)cnc3cc2n1C`, the residual activity in assay [1] is 94%; in [2], 124% (inactive); in [3], 71%; in assay [4] it was 106%; in assay [5] it was 59%; in assay [6], 135%. In addition, the residual activity came out at 97% in assay [7], 102% in [8], 97% in assay [9] and 95% in assay [10].
Take `CO[C@@H]1[C@H](N(C)C(=O)c2ccccc2)C[C@H]2O[C@]1(C)n1c3ccccc3c3c4c(c5c6ccccc6n2c5c31)C(=O)NC4`: the residual activity in assay [1] was 60%; in assay [2], 91% (inactive); in assay [3] it was 76%; in assay [4], 5%; in assay [5] it was 4%; in assay [6], 70%. The residual activity in assay [7] worked out at 56%; in [8], 59%; in assay [9], 80%; in [10], 90%.
Turning to `O=C1c2ccccc2-[n+]2ccc3c([nH]c4ccccc43)c21`, the residual activity in [1] is 92%; in assay [2] it was 91% (inactive); in assay [3], 93%; in [4] it was 113%; in assay [5], 86%; in assay [6] it was 128%. The residual activity in [7] was found to be 73%; in assay [8], 78%; in [9], 71%; in [10], 73%.
`O=C(O)c1ccc2c3c1cccc3c(=O)n1c3ccccc3nc21`: the residual activity in assay [1] was 106%; in assay [2] it was 111% (inactive); in assay [3], 97%; in assay [4], 118%; in [5], 103%; in [6], 113%. Also, the residual activity was determined as 60% in assay [7], 14% in assay [8], 83% in assay [9] and 89% in assay [10].
With `Oc1ccc(Nc2nc(-c3ccc(Cl)cc3)cs2)cc1`, the residual activity in assay [1] was 99%; in [2], 109% (inactive); in [3] it was 91%; in [4] it was 123%; in assay [5], 92%; in assay [6], 115%. Also, the residual activity was determined as 110% in assay [7], 133% in [8], 84% in assay [9] and 84% in assay [10].
Regarding `N#C/C(=C(\N)Sc1ccc(N)cc1)c1ccccc1C(F)(F)F`, the residual activity in assay [1] was 89%; in assay [2], 93% (inactive); in [3], 89%; in [4] it was 107%; in [5], 101%; in assay [6], 100%. In addition, the residual activity in [7] turned out to be 89%; in [8], 100%; in assay [9], 76%; in assay [10], 66%.
Consider `O=c1cc(-c2cccc3c2Sc2ccccc2S3)oc(N2CCOCC2)c1`, for which the residual activity was 78% in assay [1]; 95% (inactive) in assay [2]; 87% in assay [3]; 109% in [4]; 91% in assay [5]; 113% in assay [6]. Moreover, the residual activity in assay [7] turned out to be 104%; in assay [8], 99%; in assay [9], 96%; in assay [10], 55%.
Take `CC(C)n1cnc2c(NCc3ccccc3)nc(NCCCO)nc21`: the residual activity in assay [1] was 89%; in assay [2], 105% (inactive); in assay [3], 92%; in [4], 108%; in assay [5] it was 88%; in assay [6] it was 114%. In addition, the residual activity is 87% in [7], 97% in assay [8], 85% in [9] and 78% in assay [10].
